PubChem BioAssay AID651650 (Sanford-Burnham Center for Chemical Genomics, 2012)

Target: Neuropilin-1 (Homo sapiens) (UniProt O14786)
Test: NRP-1 b1b2 CendR peptide binding inhibitors, dose response, biochemical, FP and AlphaScreen panel (AID 651650)
Details: NRP-1 b1b2 / RPARPAR peptide binding, FP or AlphaScreen; run 1, at 100 µM (top of the series)

Sequence of Neuropilin-1 (Homo sapiens) (O14786 whole entry, looked up): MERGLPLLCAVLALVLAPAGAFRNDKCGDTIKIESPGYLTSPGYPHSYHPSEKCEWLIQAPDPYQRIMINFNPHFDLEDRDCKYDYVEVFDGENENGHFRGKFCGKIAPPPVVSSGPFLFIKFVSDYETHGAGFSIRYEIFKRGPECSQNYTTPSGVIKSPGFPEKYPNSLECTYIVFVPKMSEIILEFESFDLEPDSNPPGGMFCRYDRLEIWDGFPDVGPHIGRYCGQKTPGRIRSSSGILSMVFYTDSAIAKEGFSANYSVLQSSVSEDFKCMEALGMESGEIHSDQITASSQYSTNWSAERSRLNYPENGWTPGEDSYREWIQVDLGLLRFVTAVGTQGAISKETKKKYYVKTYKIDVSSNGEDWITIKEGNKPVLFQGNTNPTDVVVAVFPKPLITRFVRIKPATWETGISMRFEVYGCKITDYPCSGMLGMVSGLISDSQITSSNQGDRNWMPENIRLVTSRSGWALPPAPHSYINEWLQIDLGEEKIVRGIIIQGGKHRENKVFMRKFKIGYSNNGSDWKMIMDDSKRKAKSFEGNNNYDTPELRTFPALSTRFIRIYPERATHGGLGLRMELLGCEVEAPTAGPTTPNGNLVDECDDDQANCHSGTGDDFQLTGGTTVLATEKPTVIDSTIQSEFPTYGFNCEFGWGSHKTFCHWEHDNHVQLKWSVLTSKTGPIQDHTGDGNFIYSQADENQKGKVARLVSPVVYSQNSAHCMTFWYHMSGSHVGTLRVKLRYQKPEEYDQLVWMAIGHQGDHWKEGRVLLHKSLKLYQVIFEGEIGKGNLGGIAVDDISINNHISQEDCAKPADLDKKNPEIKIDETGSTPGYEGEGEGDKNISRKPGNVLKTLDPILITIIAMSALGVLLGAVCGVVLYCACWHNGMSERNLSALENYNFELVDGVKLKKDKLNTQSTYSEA

| SMILES | inhibition [%] |
| --- | --- |
| Cc1cc(N/C(=N/S(=O)(=O)c2cc(F)ccc2F)c2ccccc2)n(-c2ccccc2)n1 | -9.15 |
| Cc1csc(NC(C)c2nc3cc(C(F)(F)F)ccc3n2CCCO)n1 (configuration not stated) | 89.7 |
| O=[N+]([O-])c1ccc(-n2nnnc2CN2CCCCC2)cc1 | 22.7 |
| COc1ccc(/C=N/NC(=O)c2cc(C(C)(C)C)[nH]n2)cc1COc1ccc(F)cc1F | 26 |
| CC(C)COC(=O)C1C2C=CC3(CN(C(C)c4ccc(Br)cc4)C(=O)C13)O2 (configuration not stated) | 60.2 |
| CCC1Nc2ncnc(N3CCCCC3)c2N(Cc2ccc(C)cc2)C1=O (configuration not stated) | 18.8 |
| CC(=NN(Cc1ccccc1)c1ccccc1)c1ccccc1 | 87.9 |
| CC1CCC(NC(=O)C2CCC(CNS(=O)(=O)c3cccc4cccnc34)CC2)CC1 (configuration not stated) | 19 |
| NC(=O)c1c(NC(=O)C(=O)N2CCOCC2)sc2c1CCCC2 | 16.2 |
| CCCCOc1ccc(C(=O)N/C(=C/C=C/c2ccccc2)C(=O)NCCCO)cc1 | 10.5 |
| CCOC(=O)c1ccc(NC(=O)CN2CCc3ccccc3C2)cc1 | 1.94 |
| CC(C)Oc1ccc(F)cc1-c1cc(C(=O)NCc2ccc(F)cc2)[nH]n1 | 16 |
| COc1ccc([C@H]2/C=C\CN(C(=O)C3CC3)[C@@H](C)C(=O)N2Cc2ccc(F)cc2)cc1 | 30.1 |
| Cc1cc(=O)n2nc(N3CCCC(C(=O)N4CCOCC4)C3)sc2n1 (configuration not stated) | 17 |
| Cn1cccc1C1Nc2ccccc2NC2=C1C(=O)CC(C)(C)C2 (configuration not stated) | 12.9 |
| Cc1cccc(CN2CCN(C3CN(Cc4cn(Cc5cccc(Cl)c5)nn4)S(=O)(=O)C3)CC2)c1 (configuration not stated) | 33.2 |
| O=C(Cc1ccccc1Cl)N1CCOCC1 | 25.2 |
| Cc1ccc(C(=O)O)cc1NC(=O)Nc1cccc2ccccc12 | 30.6 |
| COc1cc(C(=O)OCC(=O)Nc2c(F)c(F)c(F)c(F)c2F)cc(OC)c1OC | 17.8 |
| c1ccc2c3n(nc2c1)CCCO3 | 27.6 |
| CCCCn1nnnc1C(c1cc2ccccc2o1)N(C)Cc1ccc(Cl)c(Cl)c1 (configuration not stated) | 104 |
| COCCNC(=O)c1cc(-c2ccccc2)nn1CC1CC(c2cccc([N+](=O)[O-])c2)=NO1 (configuration not stated) | 14.3 |
| CCN(CC)C(=O)CSc1nnc(-c2c[nH]c3ccccc23)o1 | 46.9 |
| CC(NCCOCCOc1ccccc1)c1ccccc1 (configuration not stated) | 39.6 |
| CC(=O)Nc1ccc(NC(=O)C2CC(=O)N=C(N)S2)cc1 (configuration not stated) | 95.5 |
| O=C(CSc1nnc(Cc2ccccc2)n1Cc1ccccc1)NCc1ccco1 | 8.68 |

| SMILES | inhibition [%] |
| --- | --- |
| Cc1ccc(Cl)cc1N1CCN(C(=O)c2cccc3c(=O)c(C)c(-c4ccccc4)oc23)CC1 | 20.7 |
| CCOc1ccc(S(=O)(=O)N2CCN(C(=O)c3sccc3C)CC2)cc1 | 101 |
| CC1(C)S[C@@H]2[C@H](NC(=O)COc3ccccc3)C(=O)N2C1C(=O)OCc1ccccc1 (some centres not stated) | 53.2 |
| O=C(/C=C/c1ccco1)N/C(=C\c1ccccc1)C(=O)NCCc1nc2ccccc2[nH]1 | 11.8 |
| CSc1cccc(CN2CCN(Cc3ccccc3)C(CCO)C2)c1 (configuration not stated) | 48.8 |
| CCN(CC(=O)NCc1cccs1)S(=O)(=O)c1ccc(C(C)C)cc1 | 1.66 |
| Cc1cc(C)cc(N(CCC(=O)O)S(=O)(=O)c2ccc3ccccc3c2)c1 | 38.7 |
| CC(C)(C)C(=O)c1cnc(Nc2ccccc2)s1 | -10.5 |
| COc1ccc([C@H]2/C=C\CN(S(C)(=O)=O)[C@@H](C)C(=O)N2Cc2ccc(F)cc2)cc1 | 28.8 |
| Cn1cnc2cc(NC(=O)c3ccco3)ccc21 | 77.5 |
| Cc1ccc(NC(=O)c2ccc3c(c2)OCCO3)cc1S(=O)(=O)Nc1cccc(Cl)c1 | 4.91 |
| O=C(c1ccc(-c2cccc(C(F)(F)F)c2)o1)N1CCCC(C(F)(F)F)C1 (configuration not stated) | 3.1 |
| C=C(C)COc1ccc(-c2[nH]ncc2-c2ccccc2)c(O)c1 | 16.9 |
| NCCCC[C@H]1CN=C(N)N1CCC12CC3CC(CC(C3)C1)C2 | 70.7 |
| Cc1occc1C(=O)N1N=C(C2CC2)CC1(O)C(F)(F)F (configuration not stated) | 35.3 |
| C=CCC1(CC=C)CCCN1C(=O)c1cc(COc2cccc(OC)c2)on1 | 39.2 |
| CC(C)(C)c1nc(SCC(=O)NCc2ccco2)c2ccccc2n1 | 44.2 |
| COc1ccc(/C=N/NC(=O)c2nn(-c3ccc(Cl)cc3)c(=O)c3c(N)scc23)cc1 | 17.8 |
| Cc1ccc(C(=O)N/C(=C\c2sccc2C)C(=O)NCc2ccco2)cc1 | 53.9 |
| NC(=O)CC[C@H](NC(=O)c1ccc(F)cc1)C(=O)N1CCN(Cc2ccc3c(c2)OCO3)CC1 | 28.6 |
| COc1ccc(N(CC(=O)NCc2ccco2)C(=O)CCC(=O)Nc2ccccn2)cc1 | -5.26 |
| Cc1cc(S(=O)(=O)NC2CCCCC2)ccc1OCC(=O)N1CCOCC1 | 97.6 |
| CCO[C@@H]1OC(C(=O)NCc2ccccc2)=C[C@H](c2ccc(Br)cc2)[C@H]1CCCO | 102 |
| COc1ccc(CCNC(=O)c2c(O)c3cccc4c3n(c2=O)CC4)cc1OC | 37.4 |
| CCNS(=O)(=O)c1ccc(CCC(=O)O)cc1 | 23.4 |
| COc1ccc(Nc2nc(-c3cccnc3)nc3ccccc23)cn1 | 68.3 |

| SMILES | inhibition [%] |
| --- | --- |
| O=C(CSc1nc2ccccc2n1Cc1ccccc1Cl)N/N=C/c1ccccc1C(=O)O | 84.6 |
| Cc1nnc(NC(=O)c2ccccc2C(=O)O)s1 | 99.7 |
| Cc1ccccc1-c1cnc(C(O)c2ccc(F)c(F)c2)[nH]1 (configuration not stated) | 43.1 |
| CNc1nc(-c2ccc3c(c2)CCN3C(=O)c2ccccc2F)cs1 | 14.5 |
| CC(OC(=O)c1ccco1)C(=O)Nc1nc(-c2ccccc2)cs1 (configuration not stated) | -9.71 |
| CCCCCc1c(-c2cccc(Cl)c2)ncn1CCc1ccccc1OC | 51.8 |
| C#CCOc1nc(C)cc(C)c1S(=O)(=O)c1ccccc1C | 25.9 |
| Cc1onc(-c2ccccc2)c1C(=O)Nc1c(C)n(C)n(-c2ccccc2)c1=O | 28.1 |
| Fc1cc(Cl)ccc1Nc1nc(NCc2ccccc2)nc2ccsc12 | 23 |
| OCCCc1n[nH]c(=S)n1-c1ccccc1 | 31.2 |
| O=C(CSc1nc2ccccc2c(=O)n1-c1ccc(F)cc1F)Nc1ccc2c(c1)CCC2 | 21.2 |
| O=C(/C=C/c1ccccc1)c1ccccn1 | -2 |
| Cc1onc(-c2ccc(Cl)cc2Cl)c1-c1csc(COc2ccccc2)n1 | 65.6 |
| COc1ccc(C(=O)COC(=O)C(CCSC)NS(=O)(=O)c2ccc(Cl)cc2)cc1 (configuration not stated) | -2.36 |
| Cc1cc(NC(=O)COC(=O)c2ccc(C)c(C)c2)no1 | 5.88 |
| Cc1[nH]n(-c2ccccc2)c(=S)c1C=Nc1cccc([N+](=O)[O-])c1 | 14.4 |
| O=C(CCc1ccc(Oc2cc([N+](=O)[O-])cc([N+](=O)[O-])c2)cc1)N1CCCCCC1 | 75.6 |
| c1ccc(OCCCN2CCCC2)cc1 | 53.9 |
| O=C(Nc1ccccc1N1CCOCC1)c1ccc(N2CCCC2=O)cc1 | 46.3 |
| CN1C(=O)c2oc3ccccc3c(=O)c2C1c1ccccn1 (configuration not stated) | 82.2 |
| C[C@@H]1CC=C[C@H]2[C@H]1C(=O)N(Cc1ccccc1)[C@H]2c1ccc(/C=C/c2ccccc2)cc1F | 48.3 |
| Cc1ccc(N(C(=O)c2ccc(CN3CCOCC3)o2)C(C(=O)NCCC(C)C)c2cccs2)c(C)c1 (configuration not stated) | 16 |
| O=C(c1ccc(-c2cccc(Cl)c2)o1)N1CCN(c2ccc([N+](=O)[O-])cc2)CC1 | 21.7 |
| CN(C(=O)COC(=O)c1nc(-c2ccccc2)n(-c2ccccc2)n1)C1CCS(=O)(=O)C1 (configuration not stated) | -0.283 |
| CN(Cc1ccccc1)C(=O)c1nc[nH]c1C(=O)N1CCN(C(=O)OC(C)(C)C)CC1 | 53.3 |
